# For part of these data: Entries with a potency or affinity are not part of this list. Calls of active or inactive are those of the source. Unless noted, how the calls were made is not given here.
# What was measured:
# [1] = compounds altering circadian rhythm period length – cell-based, LOPAC library, luminescence reporter (AID 2774); conditions: circadian reporter cells, at 7 µM, actives lie on both sides;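 further: values are relative to mean of DMSO wells on each plate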
# [2] = tested on: Hepatitis C virus NS3 helicase; assay: blockers of NS3h binding to ssDNA – biochemical, fluorescence polarization, LOPAC1280 library, primary screen (AID 687035; in the data active means inhibition above about 37%); conditions: Purified HCV NS3 helicase, Cy5-dT15 ssDNA binding fluorescence polarization; stronger effect = higher value; concentration not given here
# [3] = compounds altering Cy5-DNA-NS3h complex signal – biochemical, LOPAC1280, artefact control for HCV NS3 helicase inhibitor project (AID 687037); conditions: Cy5-DNA-NS3h complex fluorescence interference counterscreen
# [4] = growth inhibition, single agent or in combination, cell-based, chromothripsis tumors, cisplatin or BGB combos (AID 1671449; in the data active means inhibition above about 80%;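 further: cells exposed for 96 hours; 0% = vehicle DMSO and 100% = killing by high DMSO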); conditions: LFS_MB_P medulloblastoma cells
# [5] = growth inhibition, single agent and combos, cell-based, chromothripsis tumors, cisplatin or BGB combos (AID 1671450; in the data active means inhibition above about 80%;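 further: cells exposed to compound for four days; 0% = vehicle DMSO and 100% = cell killing by high DMSO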); conditions: HDN33 neuroblastoma cells, stronger effect = higher value
# [6] = growth inhibition, single agents and combos, HTB85, cell-based, BGB or cisplatin IC20 combos, synergistic combos for chromothripsis tumors (AID 1671453; in the data active means inhibition above about 80%;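 further: cells exposed for 96 hours before readout; 0% = vehicle DMSO and 100% = high DMSO killing control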); conditions: HTB85 osteosarcoma cells, drug combinations, stronger effect = higher value
# [7] = growth inhibition, MDA-MB-436, cell-based, BGB or cisplatin combos, synergistic combos for chromothripsis tumors (AID 1671458); conditions: MDA-MB-436 breast carcinoma growth inhibition, drug combinations, stronger effect = higher value;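 further: cells exposed for 96 hours; 0% = vehicle DMSO and 100% = killing by high DMSO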
# [8] = BT084 cell growth, single and combined drugs, ICGC_MB145, cisplatin and BGB IC40 combos (AID 1671461; in the data active means inhibition above about 80%;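 further: cells exposed to drugs for 96 hours; 0% = vehicle DMSO and 100% = high DMSO full killing control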); conditions: BT084 medulloblastoma cells, drug combinations, stronger effect = higher value
# [9] = blockers of cellular phospholipid synthesis – cell-based, LOPAC library, screen 4, primary screen (AID 1347384); conditions: animal cells, phospholipid biosynthesis inhibition screen; at 10 µM
# [10] = blockers of polyQ-driven CASP3 activation – cell-based (AID 1583); conditions: polyglutamine-induced caspase-3 activation, cell assay; stronger effect = higher value;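 tested at 10 µM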
# [11] = yeast 75Q aggregation reduction – 75Q-TubU reporter (AID 1593); conditions: Yeast 75Q polyglutamine aggregation reporter
# [12] = restoration of touch response, mutant HTT neurons – whole organism, C. elegans mechanosensory neurons, N-terminal huntingtin (AID 1599); conditions: C. elegans polyQ-huntingtin mechanosensory neurons, stronger effect = higher value
# [13] = blockers of cytochrome c efflux from mitochondria – biochemical, purified mitochondria (AID 1603); conditions: stronger effect = lower value;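 further: mouse liver mitochondria challenged with calcium chloride; signal normalized to the plate average as 100%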
# [14] = polyglutamine aggregate formation blockers (AID 1604); conditions: polyglutamine-induced protein aggregation inhibition assay; stronger effect = higher value; tested at 2.5 µM
# [15] = glutamate transport activators, MN-1 cells, MN-1 cell line (AID 1612); conditions: MN-1 motor neuron cells, stronger effect = higher value;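 further: tested at 1 µM final; 0% = mean of DMSO vehicle wells on each plate; positive means more glutamate uptake than control and negative means less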
# [16] = 75Q-TubH aggregate inhibition, S. cerevisiae, yeast (AID 1616); conditions: S. cerevisiae 75Q-TubH polyglutamine aggregation suppression; stronger effect = higher value
# [17] = at 0.5 µM, stronger effect = higher value
# [18] = measured here: combination with BGB IC20, at 0.005 µM
# [19] = measured here: combination with BGB IC40, at 0.005 µM
# [20] = measured here: combination with BGB IC40, at 0.05 µM
# [21] = measured here: combination with cisplatin, at 0.5 µM, stronger effect = higher value
# [22] = measured here: combination with cisplatin, at 5 µM, stronger effect = higher value
# [23] = measured here: with BGB IC20 combination, at 0.5 µM
# [24] = measured here: with cisplatin IC20 combination, at 0.5 µM
# [25] = measured here: with BGB IC20, at 0.5 µM
# [26] = measured here: with BGB IC20, at 5 µM
# [27] = measured here: with cisplatin IC20, at 0.5 µM
# [28] = measured here: with cisplatin IC20, at 5 µM
# [29] = measured here: BGB combination, at 0.5 µM
# [30] = measured here: BGB combination, at 5 µM
# [31] = measured here: cisplatin combination, at 0.5 µM
# [32] = measured here: cisplatin combination, at 5 µM
# [33] = cisplatin combination, at 0.5 µM
# [34] = measured here: BGB IC40 combination 0.05 uM, at 0.05 µM
smiles,measurement,setting,value
CCCn1cnc2c1c(=O)n(CCCCC(C)=O)c(=O)n2C,period change,[1],0.185 h (inactive)
same,inhibition,[2],1% (inactive)
same,fluorescence ratio (interference),[3],1 (inactive)
Cc1ccc2nc(N)[nH]c(=O)c2c1Sc1ccncc1,inhibition,[4]; [17],15.7% (inactive)
same,inhibition,[4]; [18],-4.28%
same,inhibition,[4]; [19],-17.9%
same,inhibition,[4]; [20],-6.64%
same,inhibition,[4]; [21],12.2%
same,inhibition,[4]; [22],-5.06%
same,inhibition,"[5]; BGB combo, at 5 µM",21.4%
same,inhibition,[5]; at 0.5 µM,-26.6% (inactive)
same,inhibition,"[5]; cisplatin combo, at 5 µM",28.1%
same,inhibition,[5]; [23],-32.4%
same,inhibition,[5]; [24],-14.7%
same,inhibition,"[5]; single agent, at 5 µM",43.4%
same,inhibition,[6]; at 0.5 µM,-33.1% (inactive)
same,inhibition,[6]; [25],-36.1%
same,inhibition,[6]; [26],7.13%
same,inhibition,[6]; [27],-25.9%
same,inhibition,[6]; [28],0.276%
same,inhibition,"[6]; single agent, at 5 µM",0.242%
same,inhibition,[7]; at 0.5 µM,-7.12% (inactive)
same,inhibition,[7]; [29],-5.47%
same,inhibition,[7]; [30],11%
same,inhibition,[7]; [31],-13.7%
same,inhibition,[7]; [32],37.3%
same,inhibition,[8]; at 0.5 µM,3.52% (inactive)
same,inhibition,[8]; [33],-1.35%
same,inhibition,"[8]; cisplatin combination, at 5 µM",-137%
same,inhibition,[8]; [34],-7.71%
same,inhibition,"[8]; single agent, at 5 µM",6.61%
CN1C[C@@H]2C[C@H]1CN2c1cc2c(cc1F)c(=O)c(C(=O)O)cn2C1CC1,inhibition,[4]; [17],0.4% (inactive)
same,inhibition,[4]; [18],-2.07%
same,inhibition,[4]; [19],-7.14%
same,inhibition,[4]; [20],-8.41%
same,inhibition,[4]; [21],-11.6%
same,inhibition,[4]; [22],-5.22%
same,inhibition,"[5]; BGB combo, at 5 µM",-34.1%
same,inhibition,[5]; at 0.5 µM,-30.1% (inactive)
same,inhibition,"[5]; cisplatin combo, at 5 µM",-33.7%
same,inhibition,[5]; [23],-23.1%
same,inhibition,[5]; [24],-48.5%
same,inhibition,"[5]; single agent, at 5 µM",-33.7%
same,inhibition,[6]; at 0.5 µM,-40.1% (inactive)
same,inhibition,[6]; [25],-66.1%
same,inhibition,[6]; [26],-64.1%
same,inhibition,[6]; [27],-24.8%
same,inhibition,[6]; [28],-32.6%
same,inhibition,"[6]; single agent, at 5 µM",-25%
same,inhibition,[7]; at 0.5 µM,-9.69% (inactive)
same,inhibition,[7]; [29],1.19%
same,inhibition,[7]; [30],-5.03%
same,inhibition,[7]; [31],-28.1%
same,inhibition,[7]; [32],-7.33%
same,inhibition,[8]; at 0.5 µM,-14.9% (inactive)
same,inhibition,[8]; [33],-11.4%
same,inhibition,"[8]; cisplatin combination, at 5 µM",-13.9%
same,inhibition,[8]; [34],0.828%
same,inhibition,"[8]; single agent, at 5 µM",-12.4%
CN(C)CCCO[C@@H]1[C@H]2OC(C)(C)O[C@H]2O[C@@H]1C(O)CO (stereo partly specified),period change,[1],-0.08 h (inactive)
same,inhibition,[2],-4% (inactive)
same,fluorescence ratio (interference),[3],1 (inactive)
CCc1cccc(N(C)C(N)=Nc2cccc3ccccc23)c1,period change,[1],-0.08 h (inactive)
same,inhibition,[2],1% (inactive)
same,fluorescence ratio (interference),[3],1 (inactive)
same,outcome,[9],inactive
CN1CCN(C2Cc3ccccc3Sc3ccc(Cl)cc32)CC1 (stereo unspecified),period change,[1],0.285 h (inactive)
same,inhibition,[2],-1% (inactive)
same,fluorescence ratio (interference),[3],1 (inactive)
same,outcome,[9],inactive
NC1=NCC2c3ccccc3Cc3ccccc3N12 (stereo unspecified),inhibition,[2],-2% (inactive)
same,fluorescence ratio (interference),[3],1 (inactive)
same,outcome,[9],inactive
CNS(=O)(=O)CCc1ccc2[nH]cc(C3CCN(C)CC3)c2c1,outcome,[9],inactive
O=C(O)CCC(=O)OC[C@@H](NC(=O)C(Cl)Cl)[C@H](O)c1ccc([N+](=O)[O-])cc1,inhibition,[10],29.9%
same,score,[11],1.53
same,rescue above control,[12],-1.33
same,cytochrome c release ratio,[13],0.7
same,inhibition of aggregation,[14],74.7%
same,glutamate uptake change,[15],7.22%
same,aggregation suppression score,[16],1.43
Cc1ccc(O)cc1,inhibition,[10],26.8%
same,score,[11],0.73
same,rescue above control,[12],-1.33
same,cytochrome c release ratio,[13],0.32
same,inhibition of aggregation,[14],83.3%
same,glutamate uptake change,[15],1.82%
same,aggregation suppression score,[16],1.04
O=C(CCCN1CCC(O)(c2cccc(C(F)(F)F)c2)CC1)c1ccc(F)cc1,period change,[1],0.235 h (inactive)
same,inhibition,[2],-3% (inactive)
same,fluorescence ratio (interference),[3],1 (inactive)
same,outcome,[9],inactive
Oc1ccc(O)cc1,period change,[1],-0.06 h (inactive)
same,inhibition,[2],0% (inactive)
same,fluorescence ratio (interference),[3],1.1 (inactive)
same,outcome,[9],inactive

# From PubChem BioAssay
